# How the values were obtained:
# Assay in all cases: yeast three-hybrid, YBZ-1, SC-Leu-His + 0.5 mM 3-AT, 4 days
# Conditions in all cases: tags: N-Gal4 AD-HA kept; label: inside an RPR1-promoter hybrid RNA with tandem MS2 sites; ssRNA
# PUM1 PUF domain R3-MRE = PUM1 PUF domain R3-MRE (Homo sapiens, UniProt Q14671 828-1176, C935M;Q939E)
# Method in brief: (§1)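 Sequencing with Illumina followed PCR amplification of the repeat regions from transformants grown four days on SC-Leu (input) or SC-Leu-His + 0.5 mM 3-AT (selection). The transformants were strain YBZ-1 with a LexA–MS2 coat fusion and a HIS3 reporter, carrying Pumilio-1 PUF domain libraries and matching RNA elements. The interaction score is the log change in variant frequency from input to selection, computed in log2 with a pseudocount of 1 for absent variants.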
# PUM1 PUF domain R5-ERS = PUM1 PUF domain R5-ERS (Homo sapiens, UniProt Q14671 828-1176, C1007E;Q1011S)
# PUM1 PUF domain R5-ERS, sequence (Q14671 828-1176 C1007E/Q1011S): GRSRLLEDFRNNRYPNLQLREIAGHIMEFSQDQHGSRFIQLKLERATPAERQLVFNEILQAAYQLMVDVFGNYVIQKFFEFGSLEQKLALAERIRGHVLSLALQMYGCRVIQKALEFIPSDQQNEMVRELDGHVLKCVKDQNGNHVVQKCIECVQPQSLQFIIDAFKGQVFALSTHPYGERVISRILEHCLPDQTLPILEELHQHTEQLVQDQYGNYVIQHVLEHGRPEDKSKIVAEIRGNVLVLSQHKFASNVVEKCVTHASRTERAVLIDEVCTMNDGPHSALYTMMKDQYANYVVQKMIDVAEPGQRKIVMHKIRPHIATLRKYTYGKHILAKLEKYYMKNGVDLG
# Method in brief: as §1
# PUM1 PUF domain R5-DWG = PUM1 PUF domain R5-DWG (Homo sapiens, UniProt Q14671 828-1176, C1007D;R1008W;Q1011G)
# PUM1 PUF domain R5-DWG, sequence (Q14671 828-1176 C1007D/R1008W/Q1011G): as the sequence (Q14671 828-1176 C1007E/Q1011S) above, with E180D, R181W, S184G counted along it
# Method in brief: as §1
# PUM1 PUF domain R7-NTG = PUM1 PUF domain R7-NTG (Homo sapiens, UniProt Q14671 828-1176, S1079N;N1080T;E1083G)
# PUM1 PUF domain R7-NTG, sequence (Q14671 828-1176 S1079N/N1080T/E1083G): as the sequence (Q14671 828-1176 C1007E/Q1011S) above, with E180C, S184Q, S252N, N253T, E256G counted along it
# Method in brief: as §1
# PUM1 PUF domain R8-SFR = PUM1 PUF domain R8-SFR (Homo sapiens, UniProt Q14671 828-1176, N1122S;Y1123F;Q1126R)
# PUM1 PUF domain R8-SFR, sequence (Q14671 828-1176 N1122S/Y1123F/Q1126R): as the sequence (Q14671 828-1176 C1007E/Q1011S) above, with E180C, S184Q, N295S, Y296F, Q299R counted along it
# Method in brief: as §1
# PUM1 PUF domain R5-KFG = PUM1 PUF domain R5-KFG (Homo sapiens, UniProt Q14671 828-1176, C1007K;R1008F;Q1011G)
# PUM1 PUF domain R5-KFG, sequence (Q14671 828-1176 C1007K/R1008F/Q1011G): as the sequence (Q14671 828-1176 C1007E/Q1011S) above, with E180K, R181F, S184G counted along it
# Method in brief: as §1
# PUM1 PUF domain R1-GFR = PUM1 PUF domain R1-GFR (Homo sapiens, UniProt Q14671 828-1176, S863G;R864F;Q867R)
# PUM1 PUF domain R1-GFR, sequence (Q14671 828-1176 S863G/R864F/Q867R): as the sequence (Q14671 828-1176 C1007E/Q1011S) above, with S36G, R37F, Q40R, E180C, S184Q counted along it
# Method in brief: as §1
# PUM1 PUF domain R1-KMS = PUM1 PUF domain R1-KMS (Homo sapiens, UniProt Q14671 828-1176, S863K;R864M;Q867S)
# PUM1 PUF domain R1-KMS, sequence (Q14671 828-1176 S863K/R864M/Q867S): as the sequence (Q14671 828-1176 C1007E/Q1011S) above, with S36K, R37M, Q40S, E180C, S184Q counted along it
# Method in brief: as §1
# PUM1 PUF domain R1-KGA = PUM1 PUF domain R1-KGA (Homo sapiens, UniProt Q14671 828-1176, S863K;R864G;Q867A)
# PUM1 PUF domain R1-KGA, sequence (Q14671 828-1176 S863K/R864G/Q867A): as the sequence (Q14671 828-1176 C1007E/Q1011S) above, with S36K, R37G, Q40A, E180C, S184Q counted along it
# Method in brief: as §1
# PUM1 PUF domain R8-IWK = PUM1 PUF domain R8-IWK (Homo sapiens, UniProt Q14671 828-1176, N1122I;Y1123W;Q1126K)
# PUM1 PUF domain R8-IWK, sequence (Q14671 828-1176 N1122I/Y1123W/Q1126K): as the sequence (Q14671 828-1176 C1007E/Q1011S) above, with E180C, S184Q, N295I, Y296W, Q299K counted along it
# Method in brief: as §1
# PUM1 PUF domain R3-MRE, sequence (Q14671 828-1176 C935M/Q939E): as the sequence (Q14671 828-1176 C1007E/Q1011S) above, with C108M, Q112E, E180C, S184Q counted along it
sequence,measurement,setting,value
GGCUAGAACUAGUGGAUCCCCCGGCGCCCGGCGGCUCGAGCCCGGGUAAGUGUAAUUAGUCUGCAUGCCGCCGGGCGCCAUGCCUGCAGGUCGACUCUAGAAAACAUG,binding signal,PUM1 PUF domain R3-MRE,0.23 log2 enrichment (interaction score)
GGCUAGAACUAGUGGAUCCCCCGGCGCCCGGCGGCUCGAGCCCGGGUAAGUGUGAAUAGUCUGCAUGCCGCCGGGCGCCAUGCCUGCAGGUCGACUCUAGAAAACAUG,binding signal,PUM1 PUF domain R5-ERS,2.69 log2 enrichment (interaction score)
same,binding signal,PUM1 PUF domain R5-DWG,4.74 log2 enrichment (interaction score)
GGCUAGAACUAGUGGAUCCCCCGGCGCCCGGCGGCUCGAGCCCGGGUAAGUUUAAAUAGUCUGCAUGCCGCCGGGCGCCAUGCCUGCAGGUCGACUCUAGAAAACAUG,binding signal,PUM1 PUF domain R7-NTG,5.69 log2 enrichment (interaction score)
GGCUAGAACUAGUGGAUCCCCCGGCGCCCGGCGGCUCGAGCCCGGGUAAGUGUAAAUAGUCUGCAUGCCGCCGGGCGCCAUGCCUGCAGGUCGACUCUAGAAAACAUG,binding signal,PUM1 PUF domain R8-SFR,5.31 log2 enrichment (interaction score)
same,binding signal,PUM1 PUF domain R5-KFG,3.88 log2 enrichment (interaction score)
same,binding signal,PUM1 PUF domain R5-ERS,3.92 log2 enrichment (interaction score)
same,binding signal,PUM1 PUF domain R5-DWG,2.74 log2 enrichment (interaction score)
GGCUAGAACUAGUGGAUCCCCCGGCGCCCGGCGGCUCGAGCCCGGGUAAGUGUCAAUAGUCUGCAUGCCGCCGGGCGCCAUGCCUGCAGGUCGACUCUAGAAAACAUG,binding signal,PUM1 PUF domain R5-KFG,5.1 log2 enrichment (interaction score)
same,binding signal,PUM1 PUF domain R5-ERS,0.61 log2 enrichment (interaction score)
same,binding signal,PUM1 PUF domain R5-DWG,2.09 log2 enrichment (interaction score)
GGCUAGAACUAGUGGAUCCCCCGGCGCCCGGCGGCUCGAGCCCGGGUAAGUGUAAAUUGUCUGCAUGCCGCCGGGCGCCAUGCCUGCAGGUCGACUCUAGAAAACAUG,binding signal,PUM1 PUF domain R1-GFR,2.65 log2 enrichment (interaction score)
same,binding signal,PUM1 PUF domain R1-KMS,3.69 log2 enrichment (interaction score)
same,binding signal,PUM1 PUF domain R1-KGA,3.21 log2 enrichment (interaction score)
GGCUAGAACUAGUGGAUCCCCCGGCGCCCGGCGGCUCGAGCCCGGGUAAGUGUUAAUAGUCUGCAUGCCGCCGGGCGCCAUGCCUGCAGGUCGACUCUAGAAAACAUG,binding signal,PUM1 PUF domain R5-KFG,5.35 log2 enrichment (interaction score)
same,binding signal,PUM1 PUF domain R5-DWG,5.02 log2 enrichment (interaction score)
GGCUAGAACUAGUGGAUCCCCCGGCGCCCGGCGGCUCGAGCCCGGGUAAGUGUAAAUCGUCUGCAUGCCGCCGGGCGCCAUGCCUGCAGGUCGACUCUAGAAAACAUG,binding signal,PUM1 PUF domain R1-GFR,5.46 log2 enrichment (interaction score)
same,binding signal,PUM1 PUF domain R1-KGA,3.08 log2 enrichment (interaction score)
GGCUAGAACUAGUGGAUCCCCCGGCGCCCGGCGGCUCGAGCCCGGGUAAGUGUAAGUAGUCUGCAUGCCGCCGGGCGCCAUGCCUGCAGGUCGACUCUAGAAAACAUG,binding signal,PUM1 PUF domain R3-MRE,5.14 log2 enrichment (interaction score)
GGCUAGAACUAGUGGAUCCCCCGGCGCCCGGCGGCUCGAGCCCGGGUAAGGGUAAAUAGUCUGCAUGCCGCCGGGCGCCAUGCCUGCAGGUCGACUCUAGAAAACAUG,binding signal,PUM1 PUF domain R8-IWK,2.04 log2 enrichment (interaction score)
GGCUAGAACUAGUGGAUCCCCCGGCGCCCGGCGGCUCGAGCCCGGGUAAGCGUAAAUAGUCUGCAUGCCGCCGGGCGCCAUGCCUGCAGGUCGACUCUAGAAAACAUG,binding signal,PUM1 PUF domain R8-SFR,4.79 log2 enrichment (interaction score)

# Source: PMC8384837, “Expanding the binding specificity for RNA recognition by a PUF domain”
